# Over roughly 2,900 compounds, “NF-kB SEAP reporter activity, fold change vs agonist alone” has its median near 0.99; the highest 2% begin near 2.6. This is one part of a sample in which the highest values are shown more often than they occur.
# What was measured:
# RAW-Dual [1] = experiment: NF-kB SEAP reporter activity, fold change vs agonist alone; cytotoxicity flag (confluency mask): cytotoxic (confluency <70% of control); higher = enhanced NF-kB activity
# Summary of the method: (§1)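 RAW-Dual macrophages were seeded in DMEM at 50,000 cells/well in 384-well plates, given 50 nL of library stock by pin tool, and given a PRR agonist 1 h later. Plates were held at 37 °C, 5% CO2 for 20 hours, after which supernatant was read for IRF by QuantiLuc luminescence and for NF-κB by QuantiBlue absorbance at 620 nm. Reporter activity is expressed as fold change over wells that received agonist alone. A well was called cytotoxic when IncuCyte confluency fell below 70% of agonist controls in both mask sets.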
# RAW-Dual [2] = experiment: NF-kB SEAP reporter activity, fold change vs agonist alone; higher = enhanced NF-kB activity
# Summary of the method: as §1
# RAW-Dual [3] = experiment: NF-kB SEAP reporter activity, fold change vs agonist alone; cytotoxicity flag (confluency mask): not cytotoxic; higher = enhanced NF-kB activity
# Summary of the method: as §1
# [4] = agonist: ODN 1826 (TLR9) 0.5 ug/mL
# [5] = agonist: Pam2CSK4 (TLR2/6) 0.1 ug/mL
# [6] = agonist: Pam3CSK4 (TLR2/1) 0.1 ug/mL
# [7] = library stock concentration (final ~1000-fold dilution): 10 mM, cytotoxicity flag (confluency mask): cytotoxic (confluency <70% of control), agonist: Imiquimod (TLR7) […]
# [8] = library stock concentration (final ~1000-fold dilution): 10 mM, cytotoxicity flag (confluency mask): cytotoxic (confluency <70% of control), agonist: MPLA (TLR4) […]
# [9] = library stock concentration (final ~1000-fold dilution): 10 mM, cytotoxicity flag (confluency mask): not cytotoxic, agonist: Imiquimod (TLR7) […]
# [10] = library stock concentration (final ~1000-fold dilution): 10 mM, cytotoxicity flag (confluency mask): not cytotoxic, agonist: MPLA (TLR4) […]
smiles,measurement,setting,value
Cc1cc2c(F)c(Oc3ncnn4cc(OCC(C)OC(=O)C(C)N)c(C)c34)ccc2[nH]1 (stereo not given) (library stock concentration (final ~1000-fold dilution): 10 mM),NF-kB SEAP reporter activity,RAW-Dual [1]; agonist: LPS (TLR4) 0.1 ug/mL,1.52
same,NF-kB SEAP reporter activity,RAW-Dual [1]; [4],0.94
same,NF-kB SEAP reporter activity,RAW-Dual [1]; [5],0.759
same,NF-kB SEAP reporter activity,RAW-Dual [1]; [6],1.13
Cc1cc2c(F)c(Oc3ncnn4cc(OCC(C)OC(=O)C(C)N)c(C)c34)ccc2[nH]1 (stereo not given),NF-kB SEAP reporter activity,RAW-Dual [2]; [7],1.98
same,NF-kB SEAP reporter activity,RAW-Dual [2]; [8],1.72
Nc1ccn(CC(CO)OCP(=O)(O)O)c(=O)n1 (stereo not given) (library stock concentration (final ~1000-fold dilution): 10 mM water),NF-kB SEAP reporter activity,RAW-Dual [3]; agonist: LPS (TLR4) 0.1 ug/mL,1.2
same,NF-kB SEAP reporter activity,RAW-Dual [3]; [4],1.23
same,NF-kB SEAP reporter activity,RAW-Dual [3]; [5],1.32
same,NF-kB SEAP reporter activity,RAW-Dual [3]; [6],1.29
Nc1ccn(CC(CO)OCP(=O)(O)O)c(=O)n1 (stereo not given),NF-kB SEAP reporter activity,"RAW-Dual [2]; library stock concentration (final ~1000-fold dilution): 10 mM water, cytotoxicity flag (confluency mask): not cytotoxic, agonist: Imiquimod (TLR7) […]",0.956
same,NF-kB SEAP reporter activity,"RAW-Dual [2]; library stock concentration (final ~1000-fold dilution): 10 mM water, cytotoxicity flag (confluency mask): not cytotoxic, agonist: MPLA (TLR4) […]",1.04
O=C(c1cn(Cc2cncn2Cc2ccc(Br)cc2)cc1-c1cccc2ccccc12)N1CCOCC1,NF-kB SEAP reporter activity,RAW-Dual [2]; [9],1.35
same,NF-kB SEAP reporter activity,RAW-Dual [2]; [10],1.46
O=C(c1cn(Cc2cncn2Cc2ccc(Br)cc2)cc1-c1cccc2ccccc12)N1CCOCC1 (library stock concentration (final ~1000-fold dilution): 10 mM),NF-kB SEAP reporter activity,RAW-Dual [3]; agonist: LPS (TLR4) 0.1 ug/mL,2.82
same,NF-kB SEAP reporter activity,RAW-Dual [3]; [4],1.54
same,NF-kB SEAP reporter activity,RAW-Dual [3]; [5],0.96
same,NF-kB SEAP reporter activity,RAW-Dual [3]; [6],1.16
O=C1NC(=O)C(c2cn3c4c(cccc24)CCC3)C1c1c[nH]c2ccccc12 (stereo not given),NF-kB SEAP reporter activity,RAW-Dual [2]; [9],2.44
same,NF-kB SEAP reporter activity,RAW-Dual [2]; [10],1.84
O=C1NC(=O)C(c2cn3c4c(cccc24)CCC3)C1c1c[nH]c2ccccc12 (stereo not given) (library stock concentration (final ~1000-fold dilution): 10 mM),NF-kB SEAP reporter activity,RAW-Dual [3]; agonist: LPS (TLR4) 0.1 ug/mL,3.41
same,NF-kB SEAP reporter activity,RAW-Dual [3]; [4],2.7
same,NF-kB SEAP reporter activity,RAW-Dual [3]; [5],1.49
same,NF-kB SEAP reporter activity,RAW-Dual [3]; [6],1.4
Cl.Clc1cccc(-c2nnnn2Cc2cccnc2)c1Cl,NF-kB SEAP reporter activity,RAW-Dual [2]; [9],1
same,NF-kB SEAP reporter activity,RAW-Dual [2]; [10],1.06
Cl.Clc1cccc(-c2nnnn2Cc2cccnc2)c1Cl (library stock concentration (final ~1000-fold dilution): 10 mM),NF-kB SEAP reporter activity,RAW-Dual [3]; agonist: LPS (TLR4) 0.1 ug/mL,1.07
same,NF-kB SEAP reporter activity,RAW-Dual [3]; [4],0.95
same,NF-kB SEAP reporter activity,RAW-Dual [3]; [5],1.04
same,NF-kB SEAP reporter activity,RAW-Dual [3]; [6],0.958
CC1COC2Cn3cc(C(=O)NCc4ccc(F)cc4F)c(=O)c(O)c3C(=O)N12 (stereo not given) (library stock concentration (final ~1000-fold dilution): 10 mM),NF-kB SEAP reporter activity,RAW-Dual [3]; agonist: LPS (TLR4) 0.1 ug/mL,1.38
same,NF-kB SEAP reporter activity,RAW-Dual [3]; [4],1.03
same,NF-kB SEAP reporter activity,RAW-Dual [3]; [5],0.808
same,NF-kB SEAP reporter activity,RAW-Dual [3]; [6],0.866
CC1COC2Cn3cc(C(=O)NCc4ccc(F)cc4F)c(=O)c(O)c3C(=O)N12 (stereo not given),NF-kB SEAP reporter activity,RAW-Dual [2]; [9],0.969
same,NF-kB SEAP reporter activity,RAW-Dual [2]; [10],1.11
COc1cc(C(=O)NC2CCN(C)CC2)ccc1Nc1ncc2c(n1)N(C1CCCC1)CC(F)(F)C(=O)N2C,NF-kB SEAP reporter activity,RAW-Dual [2]; [7],1.71
same,NF-kB SEAP reporter activity,RAW-Dual [2]; [8],2.85
COc1cc(OC2CCN(C)CC2)ccc1Nc1ncc2c(n1)n(C1CCCC1)c(=O)n2C,NF-kB SEAP reporter activity,RAW-Dual [2]; [9],1.11
same,NF-kB SEAP reporter activity,RAW-Dual [2]; [10],0.875
COc1cc(OC2CCN(C)CC2)ccc1Nc1ncc2c(n1)n(C1CCCC1)c(=O)n2C (library stock concentration (final ~1000-fold dilution): 10 mM),NF-kB SEAP reporter activity,RAW-Dual [3]; agonist: LPS (TLR4) 0.1 ug/mL,1.17
same,NF-kB SEAP reporter activity,RAW-Dual [3]; [4],0.955
same,NF-kB SEAP reporter activity,RAW-Dual [3]; [5],0.964
same,NF-kB SEAP reporter activity,RAW-Dual [3]; [6],1.16
C=CC(=O)Nc1cccc(Nc2nc(Nc3ccc(NC4CN(CCF)C4)cc3OC)ncc2C(F)(F)F)c1 (library stock concentration (final ~1000-fold dilution): 10 mM),NF-kB SEAP reporter activity,RAW-Dual [3]; agonist: LPS (TLR4) 0.1 ug/mL,0.561
same,NF-kB SEAP reporter activity,RAW-Dual [3]; [4],0.536
same,NF-kB SEAP reporter activity,RAW-Dual [3]; [5],0.359
same,NF-kB SEAP reporter activity,RAW-Dual [3]; [6],0.725
CCC(=O)Nc1cccc(Oc2nc(Nc3ccc(N4CCN(C)CC4)cc3OC)ncc2Cl)c1,NF-kB SEAP reporter activity,RAW-Dual [2]; [7],1.1
same,NF-kB SEAP reporter activity,RAW-Dual [2]; [8],1.7
CCC1C(=O)N(C)c2cnc(Nc3ccc(C(=O)NC4CCN(C)CC4)cc3OC)nc2N1C1CCCC1 (stereo not given) (library stock concentration (final ~1000-fold dilution): 10 mM),NF-kB SEAP reporter activity,RAW-Dual [1]; agonist: LPS (TLR4) 0.1 ug/mL,0.276
same,NF-kB SEAP reporter activity,RAW-Dual [1]; [4],1.3
same,NF-kB SEAP reporter activity,RAW-Dual [1]; [5],1.54
same,NF-kB SEAP reporter activity,RAW-Dual [1]; [6],3.64
CCC1C(=O)N(C)c2cnc(Nc3ccc(C(=O)NC4CCC(N5CCN(CC6CC6)CC5)CC4)cc3OC)nc2N1C(C)C (stereo not given) (library stock concentration (final ~1000-fold dilution): 10 mM),NF-kB SEAP reporter activity,RAW-Dual [3]; agonist: LPS (TLR4) 0.1 ug/mL,5.71
same,NF-kB SEAP reporter activity,RAW-Dual [3]; [4],0.977
same,NF-kB SEAP reporter activity,RAW-Dual [3]; [5],1.95
same,NF-kB SEAP reporter activity,RAW-Dual [3]; [6],0.886
CCC(=O)Nc1cccc(Oc2nc(Nc3ccc(N4CCN(C)CC4)cc3OC)ncc2Cl)c1 (library stock concentration (final ~1000-fold dilution): 10 mM),NF-kB SEAP reporter activity,RAW-Dual [1]; agonist: LPS (TLR4) 0.1 ug/mL,1.65
same,NF-kB SEAP reporter activity,RAW-Dual [1]; [4],0.875
same,NF-kB SEAP reporter activity,RAW-Dual [1]; [5],0.603
same,NF-kB SEAP reporter activity,RAW-Dual [1]; [6],1.02
COc1cc(C(=O)NC2CCN(C)CC2)ccc1Nc1ncc2c(n1)N(C1CCCC1)CC(F)(F)C(=O)N2C (library stock concentration (final ~1000-fold dilution): 10 mM),NF-kB SEAP reporter activity,RAW-Dual [1]; agonist: LPS (TLR4) 0.1 ug/mL,5.16
same,NF-kB SEAP reporter activity,RAW-Dual [1]; [4],0.745
same,NF-kB SEAP reporter activity,RAW-Dual [1]; [5],1.3
same,NF-kB SEAP reporter activity,RAW-Dual [1]; [6],3.04
Cc1cc(Nc2ncc3c(n2)N(C)C(=O)N(c2cc(NC(=O)c4cccc(C(F)(F)F)c4)ccc2C)C3)n(C)n1 (library stock concentration (final ~1000-fold dilution): 10 mM),NF-kB SEAP reporter activity,RAW-Dual [1]; agonist: LPS (TLR4) 0.1 ug/mL,0.283
same,NF-kB SEAP reporter activity,RAW-Dual [1]; [4],0.186
same,NF-kB SEAP reporter activity,RAW-Dual [1]; [5],0.0623
same,NF-kB SEAP reporter activity,RAW-Dual [1]; [6],0.124
C=CC(=O)Nc1cccc(Nc2nc(Nc3ccc(NC4CN(CCF)C4)cc3OC)ncc2C(F)(F)F)c1,NF-kB SEAP reporter activity,RAW-Dual [2]; [9],1.26
same,NF-kB SEAP reporter activity,RAW-Dual [2]; [10],1.53
CCC1C(=O)N(C)c2cnc(Nc3ccc(C(=O)NC4CCN(C)CC4)cc3OC)nc2N1C1CCCC1 (stereo not given),NF-kB SEAP reporter activity,RAW-Dual [2]; [7],2.21
same,NF-kB SEAP reporter activity,RAW-Dual [2]; [8],0.949
Cc1cc(Nc2ncc3c(n2)N(C)C(=O)N(c2cc(NC(=O)c4cccc(C(F)(F)F)c4)ccc2C)C3)n(C)n1,NF-kB SEAP reporter activity,RAW-Dual [2]; [7],0.128
same,NF-kB SEAP reporter activity,RAW-Dual [2]; [8],0.265
CCC1C(=O)N(C)c2cnc(Nc3ccc(C(=O)NC4CCC(N5CCN(CC6CC6)CC5)CC4)cc3OC)nc2N1C(C)C (stereo not given),NF-kB SEAP reporter activity,RAW-Dual [2]; [9],0.55
same,NF-kB SEAP reporter activity,RAW-Dual [2]; [10],0.684
Cl.Cl.OCCN1CCN(CC/C=C2/c3ccccc3Sc3ccc(C(F)(F)F)cc32)CC1,NF-kB SEAP reporter activity,RAW-Dual [2]; [7],1.58
same,NF-kB SEAP reporter activity,RAW-Dual [2]; [8],0.876
Cl.Cl.OCCN1CCN(CC/C=C2/c3ccccc3Sc3ccc(C(F)(F)F)cc32)CC1 (library stock concentration (final ~1000-fold dilution): 10 mM),NF-kB SEAP reporter activity,RAW-Dual [1]; agonist: LPS (TLR4) 0.1 ug/mL,0.443
same,NF-kB SEAP reporter activity,RAW-Dual [1]; [4],0.412
same,NF-kB SEAP reporter activity,RAW-Dual [1]; [5],0.431
same,NF-kB SEAP reporter activity,RAW-Dual [1]; [6],0.63
CC(=O)OC12COC1CC(O)C1(C)C(=O)C(O)C3=C(C)C(OC(=O)C(O)C(NC(=O)OC(C)(C)C)c4ccccc4)CC(O)(C(OC(=O)c4ccccc4)C21)C3(C)C (stereo not given) (library stock concentration (final ~1000-fold dilution): 10 mM),NF-kB SEAP reporter activity,RAW-Dual [3]; agonist: LPS (TLR4) 0.1 ug/mL,1.2
same,NF-kB SEAP reporter activity,RAW-Dual [3]; [4],0.995
same,NF-kB SEAP reporter activity,RAW-Dual [3]; [5],1.02
same,NF-kB SEAP reporter activity,RAW-Dual [3]; [6],0.841
CC(=O)OC12COC1CC(O)C1(C)C(=O)C(O)C3=C(C)C(OC(=O)C(O)C(NC(=O)OC(C)(C)C)c4ccccc4)CC(O)(C(OC(=O)c4ccccc4)C21)C3(C)C (stereo not given),NF-kB SEAP reporter activity,RAW-Dual [2]; [9],1.14
same,NF-kB SEAP reporter activity,RAW-Dual [2]; [10],1.24

# Reference: the supplement of paper PMC10037445
